# Compounds with a hit are over-represented: about 2.3% of the library has one in this group of screens.
# USP1 inh: inhibitors of human USP1/UAF1 deubiquitinase | AID 743255 | recombinant USP1/UAF1, Ub-Rhodamine cleavage fluorescence | 390,000 tested, 0.23% active | O94782 | Potency, µM (titrated, usually from 57.1 µM), inactives show at the highest dose activity change, negative = inhibition, most hits filed as inhibitors; note: potency is the fitted concentration of half-maximal effect; nearly all actives have a fitted effect of over 60% in size
#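 USP1/UAF1 complex at 1 nM was preincubated with compound for 15 min at room temperature, then Ub-Rho substrate (150nM final) was added. Fluorescence (480/540 nm) was read kinetically, 6 reads every 60 seconds.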
# Tau fibril FP: inhibitors of human tau fibril formation. P10636. K18 P301L tau heparin fibrillization, Alexa594 FP, 6 h. Potency, µM (titrated, usually from 57.7 µM), inactives show at the top dose activity, negative = inhibition, most hits filed as inhibitors. 280,000 tested, 0.39% active; note: potency is the fitted concentration of half-maximal effect; nearly all actives have a fitted effect of over 55% in size
# Target sequence (P10636 561-689 P618L limits assumed): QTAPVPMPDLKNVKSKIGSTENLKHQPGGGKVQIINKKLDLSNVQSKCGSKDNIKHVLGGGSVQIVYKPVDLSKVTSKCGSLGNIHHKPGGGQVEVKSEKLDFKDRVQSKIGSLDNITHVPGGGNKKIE
#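 Human K18 P301L fragment (15 uM unlabeled plus 0.24 uM Alexa 594-labeled) in 100 mM sodium acetate pH 7 with compound, aggregation induced by 20 uM heparin for 6 hr at 37 C. ThT (30 uM) added for 1 hr, then Alexa 594 FP read.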
# Tau fluor cs: counter-screen for tau fibril formation inhibitors | Potency, µM (titrated, usually from 57.7 µM), inactives show top-dose activity change, negative = decrease | AID 1463 | tau K18 P301L Alexa594 fluorescence, heparin fibrillization | 280,000 tested, 0.93% active; note: potency is the fitted concentration of half-maximal effect; nearly all actives have a fitted effect of over 55% in size
#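 Human K18 P301L tau (15 uM unlabeled plus 0.24 uM Alexa 594-labeled, final) in 100 mM sodium acetate pH 7 was mixed with compound and 20 uM heparin and incubated 6 hr at 37 C.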
# Tau ThT inhib: inhibitors of human tau fibril formation, thioflavin T binding; recombinant tau K18 P301L (four-repeat tau fragment), heparin-induced fibrillization, ThT fluorescence; Potency, µM (doses to about 57.4 µM), without a hit: at the top dose activity, negative = inhibition, most hits filed as inhibitors; AID 1460; P10636; 270,000 tested, 2.1% active; note: potency is the fitted concentration of half-maximal effect; nearly all actives have a fitted effect of over 55% in size
#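 Heparin-induced (20 uM) aggregation of recombinant human K18 P301L tau, 15 uM unlabeled with 0.24 uM labeled, pH 7 acetate buffer, 6 hr at 37 C with compound. Fibrils quantified by 30 uM ThT fluorescence after 1 hr ambient incubation.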
# FBPA coupling cs: counter-screen for Giardia aldolase inhibitors: coupling enzyme system; coupling enzyme system counterscreen, AmpLite Red fluorescence; activity change, negative = inhibition, % at 58.2 µM, hits read low; 290,000 tested, 0.67% active; in the data active = activity change below about -30%
#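 Counterscreen of the coupled detection system alone, without aldolase: glyceraldehyde-3-phosphate coupling enzymes plus AmpLite Red readout. Compounds at 57.5 uM final, 10 min RT preincubation, 20 min RT reaction, fluorescence 525/598 nm.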
# * hit, by the source's call; ? = inconclusive; . = not tested or not shown; [ ] = dose if it differs, or a comment. Unless noted, calls come from the whole dose curve; as a rule, active = well fitted curve in the direction sought with a large enough effect; inconclusive = small, poorly fitted or top-dose-only effect, or another doubt; inactive = no such curve, though single readings can be large; an effect the other way counts as inactive or inconclusive. % is set by controls: 0 for no effect and ±100 for the full control effect.
SMILES,USP1 inh,Tau fibril FP,Tau fluor cs,Tau ThT inhib,FBPA coupling cs
Cc1cccc(N2C(=O)NC(=O)/C(=C/c3ccc([N+](=O)[O-])o3)C2=O)c1,?,4%,2%,0%,-36*
Nc1ccc(N)cc1,.,?,?,14µM*,-26
C=CCN1C(=O)/C(=C/c2ccc(Br)s2)C(=O)NC1=S,?,.,.,.,0
Cc1ncc(CN2CC=C(c3ccccc3)CC2)c(N)n1,.,7%,-11%,-10%,-5
Cc1c(CCC(=O)N2CCCCC2)c(=O)oc2cc3occ(C(C)(C)C)c3cc12,-20%,14%,-8%,?,.
C=CCNC(=S)Nc1ccc(OC(=O)Nc2ccc(Cl)c(Cl)c2)cc1,-17%,16µM*,?,?,1
COc1ccc(OC)c(N2C(=O)NC(=O)/C(=C/c3ccc([N+](=O)[O-])s3)C2=O)c1,16µM*,14µM*,?,13µM*,-33*
N#CC(C#N)=Cc1ccc([N+](=O)[O-])c(O)c1,.,?,?,25µM*,-28
CC1(C)CC(=O)C(C2(O)C(=O)NC(=O)NC2=O)=C(O)C1,-22%,?,-18%,6.3µM*,-14
c1ccc(-c2cc3c(nc2-c2ccccc2)CCNC3)cc1,.,-4%[11.6 µM],-2%[11.6 µM],-1%[11.5 µM],2
Cc1cccc(N2C(=O)NC(=O)/C(=C\c3cccn3-c3ccc(Cl)cc3)C2=O)c1,-19%,-3%,-13%,?,4
CN(C)c1ccc(/C=C/C=C2/C(=O)NC(=O)N(c3ccccc3)C2=O)cc1,-26%,?,?,4µM*,-8
CN(C)c1ccc(/C=C/[N+](=O)[O-])cc1,-26%,-1%,?,10µM*,0
COc1ccc(CN2C(=O)NC(=O)/C(=C/c3ccc([N+](=O)[O-])o3)C2=O)cc1,.,?,?,8.9µM*,-9
Cc1ccc(N2C(=O)NC(=O)/C(=C\C=C\c3ccco3)C2=O)cc1C,-2%,?,-14%,13µM*,0
C/C(=C\c1ccc(N(C)C)cc1)[N+](=O)[O-],1%,-6%,14µM*[quencher],13µM*,1
COc1ccc(N2C(=O)/C(=C/c3ccc(C)o3)C(=O)NC2=S)cc1,-19%,.,.,.,1
Cc1ccc(N2C(=O)NC(=O)/C(=C\C=C\c3ccco3)C2=O)cc1,-18%,13µM*,?,.,2
Nc1ccc(Cc2ccc(N)cc2)cc1,-10%,.,.,.,.
CN1CCN(c2ccc(N)cc2Cl)CC1,-11%,4%,-15%,?,-32*
CN(C)c1ccc(C(=O)c2ccc(N(C)C)cc2)cc1,-17%,6%,-19%,?,0
C/C(=N\NC(=O)c1ccccc1O)c1c(O)n(Cc2ccccc2)c(=O)[nH]c1=O,?,13%,?,14µM*,13
N#CC(C#N)=Cc1ccc(C=C(C#N)C#N)cc1,?,?,-21%,20µM*,-23
CN(C)C(CSC(N)=O)CSC(N)=O,.,.,.,.,-2
Cc1nn(CCC#N)c2c1P(=S)(N1CCCC1)OC(c1ccc(F)cc1)=N2 (centres undefined),-10%,?,-25%,32µM*,2
SMILES,USP1 inh,Tau fibril FP,Tau fluor cs,Tau ThT inhib,FBPA coupling cs
CNc1cc(Cl)c2nonc2c1[N+](=O)[O-],-22%,-9%,?,11µM*,-12
C=C1C(=O)O[C@@H]2C[C@@H](C)[C@@H]3C4OC4C(=O)[C@@]3(C)[C@@H](O)[C@H]12 (some centres undefined),1%,7.9µM*,-10%,13µM*,6
Cc1ccc(OCC(=O)N/N=C\c2ccc(O)c([N+](=O)[O-])c2)c([N+](=O)[O-])c1,1%,6%,-22%,13µM*,-1
c1nc[n]([Sn]([CH]2CCCCC2)([CH]2CCCCC2)[CH]2CCCCC2)n1,.,.,.,.,1
CC(=O)N1CCCc2cc(S(=O)(=O)N3CCCC(C(=O)N4CCN(c5ccccc5F)CC4)C3)ccc21 (centres undefined),?,9%,8%,1%,.
Cc1cccc(N2C(=O)NC(=O)/C(=C\C=C\c3ccco3)C2=O)c1,-15%,?,-5%,10µM*,4
COc1ccc(C(=O)Nc2ccc3c(c2)N(C)C(=O)c2ccccc2S3)cc1OC,-3%,?,?,-12%,.
CN1c2ccc([N+](=O)[O-])cc2CC2(C(=O)NC(=O)N(c3ccc(Br)cc3)C2=O)C1c1ccccc1 (centres undefined),-14%,-1%,-14%,16µM*,-4
O=C1NC(=O)N(c2ccccc2)C(=O)/C1=C/C=C/c1ccco1,-12%,.,.,.,3
C(=C\c1ccccc1)/CN1CCN(CCOC(c2ccccc2)c2ccccc2)CC1,.,-5%,-14%,-15%,.
COC(=O)[C@H]1[C@H](c2ccccc2)C(=O)[C@@]2(O)c3ccccc3O[C@@]12c1ccccc1,.,-15%[11.6 µM],-20%[11.6 µM],-10%[11.5 µM],0
CCN1C(=O)/C(=C/c2ccc3c(c2)CCN3CCCCl)C(=O)NC1=S,-19%,?,-11%,18µM*,1
NC(=O)CF,.,.,.,.,0
CN(C)c1ncc(/C=C2/C(=O)NC(=S)N(C3CCCCC3)C2=O)cn1,.,4%,-15%,?,2
COC(=O)COc1ccc(C[C@@H](C)NC[C@H](O)c2cccc(Cl)c2)cc1,.,.,.,.,-1
CN1C(=O)c2ccccc2Sc2ccc(NC(=O)c3ccc(C(F)(F)F)cc3)cc21,2%,?,-12%,14%,.
Cc1nc2c(=O)n(C)c(=O)nc-2n(C)n1,0.032µM*,?,1%,?,-2
O=C1NC(=O)C2(Cc3ccccc3N3CCCC32)C(=O)N1c1ccccc1 (centres undefined),-12%,?,-19%,?,1
CN(C)c1ccc(C=C2C(=O)NC(=O)NC2=O)cc1,-12%,.,.,.,.
CCN1C(=O)/C(=C\c2ccc([N+](=O)[O-])s2)C(=O)NC1=S,.,?,?,3.5µM*,-40*
O=C1NC(=S)N(C2CC2)C(=O)/C1=C/c1ccc2c(c1)CCN2CCCCl,-9%,?,-18%,?,-15
COc1ccc(S(=O)(=O)NCCc2sc3nc(-c4ccc(C)cc4)nn3c2C)cc1F,-9%,?,-25%,1%,.
Cc1ccc2c(c1)CC1(CN2C)C(=O)NC(=O)N(CCC2=CCCCC2)C1=O (centres undefined),-5%,?,-26%,25µM*,-6
c1cncc(C2Nc3cccc4cccc(c34)N2)c1,-27%,?,14µM*[quencher],13µM*,-15
Cc1cc([N+](=O)[O-])c(Cl)cc1NC(=O)C(C)C,-17%,1%,6%,4%,2
C=CCN1C(=O)/C(=C/c2cc(C)n(-c3cccnc3)c2C)C(=O)NC1=S,-4%,?,-19%,22µM*,-19
Cc1ccc(/C=C2/C(=O)NC(=O)N(Cc3ccc(F)cc3)C2=O)o1,.,-1%,-3%,.,0
